Source: PubChem (National Center for Advancing Translational Sciences (NCATS))
The list is not random: actives were taken first. Their share in the collection is about 11%.
IL-1B inflam inh = inhibitors of inflammasome signaling (IL-1 beta secretion); THP-1 LPS/ATP IL-1B secretion, AlphaLISA, 16 h; stronger effect = lower value; activity change, % at 57.5 µM; 360,000 tested, 4.7% active; AID 743279; in the data active = activity change below about -50%; inconclusive = mostly about -30% to -49%; note: % is set by controls: 0 for no effect and ±100 for the full control effect
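THP-1 cells pretreated 1 hr with compounds (up to 57.5 uM final), then stimulated with LPS (250 ng/mL final) plus ATP (1.25 mM final); secreted IL-1B measured by AlphaLISA after 16 hr, decreased signal indicating inhibition.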
SW480 rereplic = induces DNA re-replication in SW480 colon adenocarcinoma cells; 340,000 tested, 1.8% active; Potency, µM (top dose mostly 46.1 µM), inactives show at the top dose re-replication activation, hits mostly activators; SW480 DNA re-replication, Hoechst DNA content imaging, 48 h; note: potency is the fitted concentration of half-maximal effect; % of control where 0% means no effect; nearly all actives have a fitted effect of over 55% in size
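250 cells/well; 23 nL cpd via pin tool; 48 hr, 37 C, 5% CO2; Hoechst 40 min; imager read of total nuclear intensity, ex 405/em 500-530 nm.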
MCF10A rereplic = inducers of DNA re-replication in MCF 10A breast cells. Potency, µM (titrated, usually from 46.1 µM), for inactives: top-dose activity, positive = re-replication, hits mostly activators. MCF 10A DNA re-replication, Hoechst nuclear intensity, 48 h. 350,000 tested, 2.9% active; note: potency is the fitted concentration of half-maximal effect; % of control where 0% means no effect; nearly all actives have a fitted effect of over 50% in size
RORgamma inh = ROR gamma (mouse) transcription inhibition. P51450. Drosophila S2 Gal4-RORgamma UAS-luciferase reporter, 20 h. Potency, µM (titrated, usually from 53.6 µM), for the others: at the highest dose activity change, negative = inhibition, hits mostly inhibitors. 310,000 tested, 5.4% active; note: potency is the fitted concentration of half-maximal effect; % is set by controls: 0 for no effect and ±100 for the full control effect; nearly all actives have a fitted effect of over 60% in size
Target sequence (P51450 whole entry, looked up, the tested form may be a part): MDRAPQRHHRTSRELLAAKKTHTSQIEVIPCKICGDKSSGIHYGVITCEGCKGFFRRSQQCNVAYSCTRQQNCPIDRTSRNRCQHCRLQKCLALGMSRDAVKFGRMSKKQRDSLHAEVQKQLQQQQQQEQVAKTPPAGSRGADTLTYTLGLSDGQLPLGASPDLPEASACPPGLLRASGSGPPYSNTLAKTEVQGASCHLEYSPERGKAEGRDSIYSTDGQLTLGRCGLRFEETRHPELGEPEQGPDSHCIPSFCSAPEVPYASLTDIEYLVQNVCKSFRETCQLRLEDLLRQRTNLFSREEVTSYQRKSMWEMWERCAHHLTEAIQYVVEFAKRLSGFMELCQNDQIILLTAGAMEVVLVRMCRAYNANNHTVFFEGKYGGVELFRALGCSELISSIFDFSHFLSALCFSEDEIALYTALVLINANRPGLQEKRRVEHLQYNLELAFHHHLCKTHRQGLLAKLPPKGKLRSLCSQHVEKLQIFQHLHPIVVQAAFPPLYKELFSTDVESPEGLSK
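Using a luciferase readout, inhibitors were identified by reduced reporter activity in Drosophila cells coexpressing a copper-inducible Gal4–ROR gamma fusion and UAS-driven Photinus luciferase, incubated 20 hr after 700 uM copper sulfate.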
Gal4-VP16 FLuc = inhibits Gal4-VP16 luciferase reporter, ROR gamma counter-screen. AID 2546. 310,000 tested, 3.5% active. Drosophila S2 Gal4-VP16 UAS-luciferase, luminescence, 20 h. Potency, µM (series often up to 53.6 µM), for the others: at the top dose activity, negative = inhibition, hits mostly inhibitors;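 note: Gal4-VP16 expression switched on by copper sulfate through the metallothionein promoter; potency is the fitted concentration of half-maximal effect; % is set by controls: 0 for no effect and ±100 for the full control effect; nearly all actives have a fitted effect of over 50% in size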
An asterisk follows results filed as active; ? = inconclusive; . = no result given; [ ] = remark or other dose. Unless noted, calls come from the whole dose curve; as a rule, active = well fitted curve in the direction sought with a large enough effect; inconclusive = small, poorly fitted or top-dose-only effect, or another doubt; inactive = no such curve, though single readings can be large; an effect the other way counts as inactive or inconclusive.

SMILES | IL-1B inflam inh | SW480 rereplic | MCF10A rereplic | RORgamma inh | Gal4-VP16 FLuc
O=C(CSc1nnc(-c2ccccc2)c(-c2ccccc2)n1)NCc1ccco1 | -6 | 19% | 18µM* | -26% | 1%
CC(C)N1CCN(Cc2cccc(-c3ccco3)c2)CC1CCO (configuration not stated) | 13 | -4% | 18% | -3% | -4%
O=C(COC(=O)c1ccc([N+](=O)[O-])s1)c1ccc[nH]1 | 17 | 4% | -1% | . | .
Cc1ccc(N(CC(O)CN2C(=O)NC(C)(C)C2=O)S(=O)(=O)c2ccc([N+](=O)[O-])cc2)cc1 (configuration not stated) | -4 | -10% | 14% | -5% | 2%
O=C(NNC(=O)c1cc(-c2ccc(Cl)c(Cl)c2)nc2ccccc12)Nc1ccccc1 | ? | ? | 21µM* | 45% | ?
N#C/C(=C\c1ccc(-c2ccccc2)cc1)c1nc(-c2ccco2)cs1 | 0 | 1% | 23µM* | 1% | 4%
CN(C)Cc1ccc(F)cc1Sc1ccc(Cl)cc1Cl | -14 | -27% | -1% | -1% | -18%
O=C(COC(=O)c1ccco1)Nc1ccc(N2CCOCC2)cc1 | -5 | -23% | 7% | . | .
Cc1nnc(SC(=O)N2c3ccccc3Sc3ccccc32)s1 | -101* | -1% | 3% | -33%[0.365 µM] | .
CCc1ccc(/C=C2\SC(=S)N(CCCC(=O)NCCCN3CCOCC3)C2=O)cc1 | -57* | . | . | . | .
CN(c1ccc(C(=O)Nc2ccccn2)cc1)S(=O)(=O)c1ccccc1 | 12 | -8% | 6% | 5% | ?
N#Cc1c(-c2ccc(Cl)cc2)c2c([nH]c1=O)-c1ccccc1OC2 | 20 | 5.8µM* | 1.8µM* | -1% | -5%
Cc1ccc(S(=O)(=O)N2[C@@H](c3ccc(F)cc3)C(C(=O)O)=C[C@H]2CC2CCCC2)cc1 | 8 | ? | -40% | . | .
CCOC(=O)c1[nH]c(C)c(C(=O)c2ccc(C)cc2)c1C | 3 | 5.2µM* | 1.5µM* | 43% | 7%
COc1ccc(-c2cc(C(F)(F)F)nc(S(=O)(=O)CCCC(=O)Nc3cccnc3Cl)n2)cc1OC | -107* | 3% | 12µM* | 1.6µM* | ?
O=C(NCc1ccccc1CN1CCCC1)C1CCN(S(=O)(=O)c2ccc(F)c(F)c2)CC1 | -51* | 5% | 15% | . | .
Nc1c(C(=O)Nc2nccs2)sc2nc(-c3cccs3)cc(C(F)(F)F)c12 | 39 | ? | ? | ? | 10µM*
CC1CCCN(CC(=O)Nc2ccc(S(=O)(=O)NC3CCCCC3)cc2)C1 (configuration not stated) | -11 | -1% | 16µM* | -2% | 3%
Cc1c(CN2CCc3c([nH]c4ccccc34)C2C2CCCCC2)cnn1C (configuration not stated) | -7 | 6% | 18µM* | -11% | -9%
CCOC(=O)Nc1ccc2c(c1)N(C(=O)CN(CC)CC)c1ccccc1CC2 | -17 | ? | -3% | -9% | 5%
O=c1oc(-c2ccc(O)c(O)c2)cc2cccc(O)c12 | 16 | 16µM* | 7.3µM* | . | .
O=C(NCc1ccncc1)C(=O)Nc1nc(C23CC4CC(CC(C4)C2)C3)cs1 | 0 | 7% | ? | -6%[10 µM] | -22%
C=CCn1c(SCC(=O)Nc2ccccc2OC)nnc1-c1ccccn1 | 9 | 18µM* | ? | -24% | -4%
Clc1ccc(-c2cn3cc(Cl)ccc3n2)cc1 | 11 | -10% | 13% | 10µM* | 13µM*
Cc1ccccc1CNC(=O)Nc1ccc(Cl)cc1 | 22 | 178% | -13% | . | .
SMILES | IL-1B inflam inh | SW480 rereplic | MCF10A rereplic | RORgamma inh | Gal4-VP16 FLuc
O=C(NCc1ccco1)C1CC(c2ccccc2O)=NO1 (configuration not stated) | 0 | 29% | ? | -36% | 3%
CN(Cc1ccccc1)C(=O)c1[nH]c(C(F)(F)F)nc1-c1ccccc1 | 12 | . | . | . | .
CCCn1c(N)c(C(=O)CSc2nncs2)c(=O)[nH]c1=O | 0 | -5% | -5% | . | .
S=C(NCCCN1CCN(CCCNC(=S)NC2CCCCC2)CC1)NC1CCCCC1 | -15 | ? | ? | . | .
COC(CNS(=O)(=O)c1cc2c3c(c1)CCN3C(=O)CC2)OC | -6 | 1% | 0% | -25% | 7%
O=C(NC(=S)Nc1cccc2ncccc12)c1ccccc1 | -14 | -2% | 2% | 7.9µM* | ?
